For some of these results: Measured potencies and affinities stand elsewhere.

Common to all, as to parameters: scale not given: direction of the effect not stated beside the values
For experiment [1], the target named is Protein translocase subunit SecA (Escherichia coli (strain K12)) (UniProt P10408). The experiment can be described thus: Assay to Identify E. coli SecA ATPase Inhibitors. The following applies: 30 µM. It counts as functional.
The target in experiment [2] is T1, Ubiquitin-activating enzyme e1, putative (Leishmania donovani (strain BPK282A1)) (UniProt E9BSI1).
T1 sequence (whole entry): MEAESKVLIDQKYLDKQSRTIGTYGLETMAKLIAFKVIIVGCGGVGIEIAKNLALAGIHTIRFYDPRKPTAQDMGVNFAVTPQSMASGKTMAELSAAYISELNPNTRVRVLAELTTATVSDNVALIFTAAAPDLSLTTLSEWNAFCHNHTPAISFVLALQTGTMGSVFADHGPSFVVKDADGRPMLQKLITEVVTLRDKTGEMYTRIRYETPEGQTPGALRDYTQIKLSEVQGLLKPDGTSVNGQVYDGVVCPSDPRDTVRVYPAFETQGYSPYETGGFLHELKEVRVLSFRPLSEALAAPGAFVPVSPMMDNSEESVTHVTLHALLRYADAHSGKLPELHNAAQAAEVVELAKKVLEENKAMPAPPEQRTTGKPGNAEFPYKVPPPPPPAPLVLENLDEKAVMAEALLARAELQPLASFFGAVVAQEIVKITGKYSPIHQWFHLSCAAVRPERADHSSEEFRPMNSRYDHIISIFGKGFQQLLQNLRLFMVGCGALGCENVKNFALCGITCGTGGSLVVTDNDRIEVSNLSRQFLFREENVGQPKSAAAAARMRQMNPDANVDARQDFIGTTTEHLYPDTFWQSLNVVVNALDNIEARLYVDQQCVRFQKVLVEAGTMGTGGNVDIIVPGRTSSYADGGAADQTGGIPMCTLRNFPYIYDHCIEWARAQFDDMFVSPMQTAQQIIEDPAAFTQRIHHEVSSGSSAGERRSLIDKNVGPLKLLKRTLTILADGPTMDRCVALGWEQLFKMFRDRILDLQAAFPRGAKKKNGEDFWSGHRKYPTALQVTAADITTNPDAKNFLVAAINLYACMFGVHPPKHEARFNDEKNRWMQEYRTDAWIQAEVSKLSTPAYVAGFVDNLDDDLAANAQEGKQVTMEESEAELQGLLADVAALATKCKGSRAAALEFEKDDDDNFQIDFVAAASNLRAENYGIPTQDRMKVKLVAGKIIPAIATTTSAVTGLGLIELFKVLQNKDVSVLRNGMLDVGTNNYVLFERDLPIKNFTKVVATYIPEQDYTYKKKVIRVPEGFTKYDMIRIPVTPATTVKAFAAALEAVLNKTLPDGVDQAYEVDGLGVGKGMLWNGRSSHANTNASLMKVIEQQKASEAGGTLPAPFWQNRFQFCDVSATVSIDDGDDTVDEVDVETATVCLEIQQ
Briefly: Leishmania donovani Ubiquitin Activating Enzyme (LdE1). Type of experiment: functional. The note with it: 30 µM.

Experiment [3] addresses AMP-activated protein kinase, AMPK (Homo sapiens) (UniProt P54646+O43741+P54619+Q9UGJ0+Q9Y478+Q13131+Q9UGI9). Briefly: AMP-dependent Kinase enzyme assay. An in vitro enzyme assay that detects ADP turnover that is directly proportional to AMPK activity. This uses naive AMPK that is activated during the assay with MK-8722. It counts as functional. The following applies: 30 µM.

The target in experiment [4] is Sialic acid-binding Ig-like lectin 9 (Homo sapiens) (UniProt Q9Y336). The experiment can be described thus: Hs-Siglec9 ALPHAscreen SOP 20170721. The note with it: 10 µM.
A further experiment deals with Trypanosoma cruzi. Briefly: Trypanosoma cruzi phosphomannomutase and mannose-1-phosphate guanylyltransferase assay. It counts as functional. The note with it: 10 µM.
Experiment [5] addresses T2, Arginase-2, mitochondrial (Homo sapiens) (UniProt P78540).
T2 sequence (whole entry): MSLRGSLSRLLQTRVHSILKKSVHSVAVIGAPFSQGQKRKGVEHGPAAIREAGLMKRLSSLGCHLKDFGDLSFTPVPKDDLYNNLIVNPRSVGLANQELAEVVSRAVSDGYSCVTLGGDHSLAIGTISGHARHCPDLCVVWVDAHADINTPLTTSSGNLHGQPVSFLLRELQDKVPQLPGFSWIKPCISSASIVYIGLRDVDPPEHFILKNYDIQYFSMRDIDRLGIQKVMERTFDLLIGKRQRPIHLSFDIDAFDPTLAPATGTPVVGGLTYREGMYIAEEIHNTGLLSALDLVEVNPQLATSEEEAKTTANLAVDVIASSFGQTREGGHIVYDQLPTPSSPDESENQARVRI
The experiment can be described thus: in vitro enzyme assay to detect the production of urea directly proportional to the activity of Arginase II. Further: in the data most compounds retested in dose-response had high values. Type of experiment: functional. The note with it: 33.3 µM.

Experiment [6] addresses T3, Proteasome subunit beta (Trypanosoma cruzi) (UniProt O96673).
T3 sequence (whole entry): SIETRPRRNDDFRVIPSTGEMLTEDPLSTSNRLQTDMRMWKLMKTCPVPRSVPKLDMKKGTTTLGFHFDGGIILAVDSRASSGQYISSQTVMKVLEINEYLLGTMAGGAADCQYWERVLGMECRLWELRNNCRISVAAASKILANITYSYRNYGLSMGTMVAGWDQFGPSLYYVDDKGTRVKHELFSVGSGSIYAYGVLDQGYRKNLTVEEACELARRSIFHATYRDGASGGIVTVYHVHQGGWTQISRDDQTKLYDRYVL
The experiment can be described thus: Trypanosoma cruzi proteasome chymotrypsin-like activity (TcProtChymo) assay. Further: in the data most compounds retested in dose-response had high values. It counts as functional. The note with it: 9.37 µM.

Another experiment is filed under the species Homo sapiens. The experiment can be described thus: To identify inhibition of the IFN signalling (Jak-Stat) pathway via expression of an eGFP reporter gene under the control of an IFN-stimulated response element (ISRE) containing MxA promoter. The note with it: 30 µM. It counts as functional. In general terms: A reporter such as luciferase makes a cellular process visible.

Experiment [7] deals with T4, Tyrosyl-tRNA synthetase, putative (Trypanosoma cruzi (strain CL Brener)) (UniProt Q4DSP6).
T4 sequence (whole entry): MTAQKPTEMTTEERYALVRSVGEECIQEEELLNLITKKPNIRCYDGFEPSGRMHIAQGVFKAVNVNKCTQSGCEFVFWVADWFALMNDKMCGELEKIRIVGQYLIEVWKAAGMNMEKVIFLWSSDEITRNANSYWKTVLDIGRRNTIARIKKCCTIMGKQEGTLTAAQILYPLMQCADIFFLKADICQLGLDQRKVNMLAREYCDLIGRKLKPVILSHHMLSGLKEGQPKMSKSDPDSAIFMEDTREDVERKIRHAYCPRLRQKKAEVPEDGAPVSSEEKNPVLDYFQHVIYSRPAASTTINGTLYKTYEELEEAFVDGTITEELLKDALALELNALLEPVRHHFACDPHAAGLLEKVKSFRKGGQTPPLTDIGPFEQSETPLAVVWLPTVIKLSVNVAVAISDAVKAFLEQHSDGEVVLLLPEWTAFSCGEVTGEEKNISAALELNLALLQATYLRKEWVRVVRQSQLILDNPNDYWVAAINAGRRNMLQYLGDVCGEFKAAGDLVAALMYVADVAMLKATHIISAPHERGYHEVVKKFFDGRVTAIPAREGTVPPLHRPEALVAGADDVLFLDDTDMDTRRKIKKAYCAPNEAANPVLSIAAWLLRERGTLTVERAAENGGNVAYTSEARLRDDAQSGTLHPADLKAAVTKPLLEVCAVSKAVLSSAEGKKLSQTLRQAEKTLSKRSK
Briefly: Trypanosoma cruzi tyrosyl tRNA synthetase (TcYRS) _High Tyrosine SOP. Further: in the data most compounds retested in dose-response had high values. Type of experiment: functional. The following applies: 30 µM.

Experiment [8] deals with T4, Tyrosyl-tRNA synthetase, putative (Trypanosoma cruzi (strain CL Brener)). Briefly: Trypanosoma cruzi tyrosyl tRNA synthetase (TcYRS) SOP. It counts as functional. The following applies: 30 µM.
The target of experiment [9] is Chromo domain-containing protein 1 (Saccharomyces cerevisiae (strain ATCC 204508 / S288c) (Baker's yeast)) (UniProt P32657). Briefly: ScCHD-1 Enzyme Inhibition Assay. Further: in the data most compounds retested in dose-response had high values. Type of experiment: functional. The following applies: 30 µM.
Sequence of Chromo domain-containing protein 1 (Saccharomyces cerevisiae (strain ATCC 204508 / S288c) (Baker's yeast)) (P32657 whole entry, the tested form may be a part): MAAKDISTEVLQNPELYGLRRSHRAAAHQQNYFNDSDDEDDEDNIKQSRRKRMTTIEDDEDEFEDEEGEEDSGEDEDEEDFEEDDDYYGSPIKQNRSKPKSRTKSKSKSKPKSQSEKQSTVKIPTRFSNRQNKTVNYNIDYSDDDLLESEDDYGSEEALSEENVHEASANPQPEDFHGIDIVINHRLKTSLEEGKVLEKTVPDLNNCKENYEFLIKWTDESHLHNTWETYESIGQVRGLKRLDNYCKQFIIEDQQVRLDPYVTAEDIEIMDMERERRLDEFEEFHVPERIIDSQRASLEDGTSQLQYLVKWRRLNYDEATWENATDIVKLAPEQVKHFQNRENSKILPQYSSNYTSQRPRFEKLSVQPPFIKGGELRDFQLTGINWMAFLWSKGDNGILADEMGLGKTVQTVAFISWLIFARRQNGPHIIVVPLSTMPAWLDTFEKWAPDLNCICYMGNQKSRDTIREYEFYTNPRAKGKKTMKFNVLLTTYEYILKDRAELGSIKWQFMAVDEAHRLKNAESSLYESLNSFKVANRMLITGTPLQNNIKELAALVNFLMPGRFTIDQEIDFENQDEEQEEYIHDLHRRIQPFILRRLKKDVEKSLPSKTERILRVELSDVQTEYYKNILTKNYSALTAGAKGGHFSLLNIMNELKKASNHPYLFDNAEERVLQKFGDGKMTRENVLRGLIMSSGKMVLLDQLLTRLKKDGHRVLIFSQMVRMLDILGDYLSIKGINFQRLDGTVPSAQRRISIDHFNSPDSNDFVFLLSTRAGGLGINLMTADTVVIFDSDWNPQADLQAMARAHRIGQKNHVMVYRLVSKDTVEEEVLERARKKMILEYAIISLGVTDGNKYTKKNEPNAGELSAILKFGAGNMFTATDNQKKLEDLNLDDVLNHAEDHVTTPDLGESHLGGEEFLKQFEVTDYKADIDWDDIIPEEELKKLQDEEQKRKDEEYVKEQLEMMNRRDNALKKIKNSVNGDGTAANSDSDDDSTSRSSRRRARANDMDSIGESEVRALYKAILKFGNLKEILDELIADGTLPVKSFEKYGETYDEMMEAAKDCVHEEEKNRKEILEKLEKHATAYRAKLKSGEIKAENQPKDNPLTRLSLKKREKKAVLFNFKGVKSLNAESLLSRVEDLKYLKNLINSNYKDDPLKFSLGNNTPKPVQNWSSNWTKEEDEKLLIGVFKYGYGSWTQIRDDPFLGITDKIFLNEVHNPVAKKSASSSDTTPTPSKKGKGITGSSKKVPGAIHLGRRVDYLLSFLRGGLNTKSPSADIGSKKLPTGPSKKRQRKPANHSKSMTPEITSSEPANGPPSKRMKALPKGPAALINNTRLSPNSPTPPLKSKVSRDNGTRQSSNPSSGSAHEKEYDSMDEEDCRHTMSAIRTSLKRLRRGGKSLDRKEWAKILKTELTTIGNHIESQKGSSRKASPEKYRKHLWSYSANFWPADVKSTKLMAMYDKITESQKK

Sequence of Sialic acid-binding Ig-like lectin 9 (Homo sapiens) (Q9Y336 whole entry): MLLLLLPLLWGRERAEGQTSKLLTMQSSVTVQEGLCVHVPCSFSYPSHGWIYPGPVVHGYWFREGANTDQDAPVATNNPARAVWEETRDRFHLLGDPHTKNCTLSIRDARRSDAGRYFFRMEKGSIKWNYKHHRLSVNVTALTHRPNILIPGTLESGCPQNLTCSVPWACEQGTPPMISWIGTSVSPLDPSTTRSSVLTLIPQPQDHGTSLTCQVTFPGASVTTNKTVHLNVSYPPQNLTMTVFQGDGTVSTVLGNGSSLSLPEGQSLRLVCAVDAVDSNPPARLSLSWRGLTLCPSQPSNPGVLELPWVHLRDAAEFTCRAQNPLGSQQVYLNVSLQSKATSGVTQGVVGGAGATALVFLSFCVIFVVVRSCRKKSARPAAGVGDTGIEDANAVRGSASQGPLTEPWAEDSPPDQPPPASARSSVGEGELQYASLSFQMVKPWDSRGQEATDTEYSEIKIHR
Sequence of Protein translocase subunit SecA (Escherichia coli (strain K12)) (P10408 whole entry): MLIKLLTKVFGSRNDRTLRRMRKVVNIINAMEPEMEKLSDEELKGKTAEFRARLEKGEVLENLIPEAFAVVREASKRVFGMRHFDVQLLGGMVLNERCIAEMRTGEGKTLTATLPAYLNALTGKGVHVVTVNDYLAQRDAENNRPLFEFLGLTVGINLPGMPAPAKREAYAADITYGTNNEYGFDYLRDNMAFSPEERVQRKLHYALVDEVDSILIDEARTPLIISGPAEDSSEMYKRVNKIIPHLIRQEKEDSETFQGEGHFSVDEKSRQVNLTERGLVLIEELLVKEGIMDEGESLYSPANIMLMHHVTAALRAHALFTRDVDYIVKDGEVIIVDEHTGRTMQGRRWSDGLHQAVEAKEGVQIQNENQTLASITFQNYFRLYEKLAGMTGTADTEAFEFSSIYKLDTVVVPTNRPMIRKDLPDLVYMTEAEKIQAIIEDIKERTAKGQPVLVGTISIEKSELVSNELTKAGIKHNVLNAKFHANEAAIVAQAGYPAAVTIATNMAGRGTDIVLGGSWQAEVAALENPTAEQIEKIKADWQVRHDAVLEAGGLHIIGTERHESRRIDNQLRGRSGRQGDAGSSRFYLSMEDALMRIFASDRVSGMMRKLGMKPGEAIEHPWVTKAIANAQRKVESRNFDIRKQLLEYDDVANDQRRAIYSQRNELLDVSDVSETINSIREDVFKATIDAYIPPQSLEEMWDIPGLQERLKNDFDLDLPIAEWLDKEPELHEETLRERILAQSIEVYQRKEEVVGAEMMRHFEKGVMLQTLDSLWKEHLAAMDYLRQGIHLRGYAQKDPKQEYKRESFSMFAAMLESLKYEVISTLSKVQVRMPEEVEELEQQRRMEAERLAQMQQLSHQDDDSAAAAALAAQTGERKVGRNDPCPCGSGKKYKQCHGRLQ

Take `COc1ccnc(N2CCN(C(=O)CCc3nccs3)CC2)n1`: the Percent Effect in experiment [1] is 0.0461%; in [2] it was 8.11%; in experiment [3], -3.33%; in experiment [4], 0.0327%; in the experiment with Trypanosoma cruzi, -1.54%; in [5], -2.38%. Besides, the Percent Effect was 12.1% in experiment [6]; 14.1% in the experiment filed under Homo sapiens; 2.65% in experiment [7]; 7.32% in experiment [8]; -3.79% in experiment [9].
In the case of `COCc1ccccc1C(=O)NCCCN1CCCC1C(=O)N(C)C` (stereo not drawn), the Percent Effect is 0.173% in experiment [1]; 8.22% in [2]; -7.48% in [3]; 6.16% in [4]; 2.94% in the experiment with Trypanosoma cruzi; -2.27% in experiment [5]. Further, the Percent Effect was 15.8% in [6]; 13.9% in the experiment listed under Homo sapiens; 3.23% in [7]; 12.5% in experiment [8]; -6.47% in experiment [9].
For `COc1ccc(C(=O)N(C)Cc2nnc3ccccn23)c(OC)c1`, the Percent Effect in experiment [1] was -4.19%; in [2], -5.2%; in experiment [3], 1.07%; in experiment [4], 4.72%; in the experiment with Trypanosoma cruzi, 2.06%; in experiment [5] it was -1.47%. The Percent Effect in experiment [6] is 12.5%; in the experiment filed under Homo sapiens it was -2.12%; in experiment [7] it was 2.86%; in experiment [8], 14.1%; in [9] it was -15.8%.
`Cc1cc(CN2CCN(CC(O)c3ccccc3)CC2)no1` (stereo not drawn): the Percent Effect in [1] was -5.4%; in [2], 10.1%; in experiment [3], -4.74%; in [4], 1.14%; in the experiment with Trypanosoma cruzi it was 7.65%; in [5], 2.28%. For the same molecule, the Percent Effect is -0.0819% in experiment [6]; -14.5% in the experiment listed under Homo sapiens; 6.4% in [7]; 13.9% in [8]; -1.57% in experiment [9].
`O=C(NCCC1=CCCCC1)NCc1nnc2n1CCC2`: the Percent Effect was -2.33% in experiment [1]; 15.8% in experiment [2]; 1.86% in experiment [3]; -11.8% in experiment [4]; -5.88% in the experiment on Trypanosoma cruzi; 7.91% in [5]. Also, the Percent Effect is 6.18% in experiment [6]; 7.88% in the experiment listed under Homo sapiens; 7.39% in experiment [7]; 16.1% in experiment [8]; -8.65% in [9].
For the molecule `Cc1nn(C)c2c(=O)n(CC(=O)Nc3cc(Cl)cc(Cl)c3)nnc12`, the Percent Effect in experiment [1] was 0.37%; in [2], 12%; in experiment [3], 0.0353%; in experiment [4], 1.72%; in the experiment with Trypanosoma cruzi, -6.29%; in experiment [5], -1.58%. In addition, the Percent Effect in [6] was 19.6%; in the experiment filed under Homo sapiens, 12.4%; in experiment [7] it was 2.12%; in experiment [8], 10.3%; in experiment [9], -8.24%.
For `CCc1cc(NCCc2ccc(O)cc2)n2nccc2n1`, the Percent Effect in experiment [1] was -0.557%; in [2], 5.48%; in experiment [3] it was 93.2%; in [4] it was 6.39%; in the experiment with Trypanosoma cruzi it was 2.35%; in experiment [5] it was 25%. In addition, the Percent Effect was 9.58% in [6]; 46.2% in the experiment listed under Homo sapiens; 3.23% in experiment [7]; 15% in [8]; -4.87% in [9].
As for `CC(NC(=O)NCCCN(C)S(C)(=O)=O)c1cccc(Cl)c1` (stereo not drawn), the Percent Effect in experiment [1] is 1.78%; in experiment [2], 6.33%; in experiment [3], 0.875%; in [4], -4.21%; in the experiment with Trypanosoma cruzi it was -2.97%; in experiment [5] it was 0.215%. In addition, the Percent Effect stood at 11.8% in [6]; 13.8% in the experiment filed under Homo sapiens; 9.38% in [7]; 7.59% in experiment [8]; 0.197% in experiment [9].

(Values after ChEMBL document CHEMBL3988442, “University of Dundee, Small-Polar-MMV Screening Library” (2021).)
